Laboratory results: PubChem BioAssay AID485358 (National Center for Advancing Translational Sciences (NCATS), 2010)
Among all 340,000 compounds or so, about 1,800 (0.53%) were called active. Shown is part of a subset that was picked to be rich in actives. Values without a mark were called inactive.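 Rule for the calls: active = activation over 3 SD above normal in the single-dose calcium agonist read (cut at about 30% in these data); inactive = the rest.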

The compounds below were run against D(2) dopamine receptor (Homo sapiens) (UniProt P14416) (assay: HTS Assay for Allosteric Agonists of the Human D2 Dopamine Receptor: Primary Screen for Agonists). Conditions: HEK293 T-REx D2 cells, calcium flux agonist mode; at 2 µM; hits give high values.
Text: NIH Chemical Genomics Center [NCGC] NIH Molecular Libraries Probe Centers Network [MLPCN] MLPCN Grant: NS064831-01 Assay Submitter (PI): David Sibley Dopamine receptors (DARs) are involved in the etiology and/or therapy of a number of neuropsychiatric and endocrine disorders. For instance, all receptor-based antiparkinsonian drugs work via stimulating the D2 DAR subtype whereas all FDA-approved antipsychotic agents are antagonists of this receptor. […] There are three different types of allosteric modulators that we are seeking, two of which will stimulate or augment receptor signaling, allosteric agonists and potentiators, while the third, allosteric antagonists, will attenuate receptor signaling. The present primary screening assay measures compound agonism by tracking calcium flux in a […], inducible Hek293 Trex D2 cell line.
Freshly passaged cells are plated in 1536 well black, clear bottom plates at a density of 4000 cells/well in 3 ul of complete media containing 1x tetracycline inducer. After an overnight incubation at […] in 5% CO2, cells are loaded with 2 ul of the no wash Calcium Assay Kit (ABD Bioquest) and incubated at room temperature for 30 to 90 minutes. Agonist read: A 10 cycle (1 second/cycle) baseline measurement is taken and then the FDSS online 1536 pintool delivers 23 nl of compound library (as well as dopamine controls) to the plate. The plate is measured for kinetically at 1 cycle/sec for 180 seconds and is considered to be the agonist portion of the assay (eg, compounds which activate a positive calcium response during this portion are flagged as potential agonists). Following the 180 second read, 1 ul of either an EC20 (positive modulation assay) or EC80 (negative modulation assay) is delivered by an onboard pipette head. Measurements are taken kinetically for an additional 180 seconds.
Note: 0% is about no effect.

Sequence of D(2) dopamine receptor (Homo sapiens) (P14416 whole entry, looked up): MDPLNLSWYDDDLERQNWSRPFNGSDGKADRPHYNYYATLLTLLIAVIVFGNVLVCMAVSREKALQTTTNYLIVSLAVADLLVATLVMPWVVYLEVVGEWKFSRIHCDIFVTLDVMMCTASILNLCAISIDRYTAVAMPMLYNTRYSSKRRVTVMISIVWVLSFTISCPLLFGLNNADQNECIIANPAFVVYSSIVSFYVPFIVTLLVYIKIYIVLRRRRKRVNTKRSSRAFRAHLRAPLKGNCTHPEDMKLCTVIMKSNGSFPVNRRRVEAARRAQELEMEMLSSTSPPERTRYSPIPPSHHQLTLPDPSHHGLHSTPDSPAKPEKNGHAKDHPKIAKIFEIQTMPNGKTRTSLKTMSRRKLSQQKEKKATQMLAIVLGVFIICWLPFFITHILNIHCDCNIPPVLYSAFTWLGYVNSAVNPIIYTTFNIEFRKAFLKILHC

Structure (SMILES) | activation
Cn1c2ccccc2c2c(C(=O)N3CCN(c4ccc(F)cc4)CC3)cn(C3CCCC3)c(=O)c21 | 0.715%
Cc1ccc(CN2CCN(c3ncccn3)CC2)c(C)c1 | 71.3% (active)
CCc1cc2c(cc3c(=O)n(CC(=O)NCCc4ccc(OC)c(OC)c4)ncn32)s1 | -0.234%
CCCN(CCC)c1nc2c(C)cccn2c(=O)c1/C=C1/SC(=S)N(Cc2ccco2)C1=O | 9.37%
CC(CCc1ccc(O)cc1)NCc1ccc(Cl)cc1Cl (centres undefined) | 32.8% (active)
OC(COCC1COc2ccccc2O1)CN1CCN(c2ccc(F)cc2)CC1 (centres undefined) | 8.89%
COc1cccc(NC(=O)N2CCN(C(=O)c3nsc4ccccc34)CC2)c1 | -0.159%
CCCn1c2ccccc2c2cnn(CC(=O)N3CCCC(C(=O)OCC)C3)c(=O)c21 (centres undefined) | 0.474%
CNCC(O)c1ccc(O)c(O)c1 (centres undefined) | 64.9% (active)
O=C(Nc1ccccc1C(=O)N1CCCCC1)c1ccco1 | -0.0145%
O=C(COc1ccc(Cl)cc1)Nc1ccc(-c2nc3cc(Cl)ccc3o2)c(O)c1 | 1.1%
CCn1c(=O)n(CC)c2cc(N3CCCC3)c(NC(=O)c3ccccc3Br)cc21 | 36.9% (active)
COc1cc2[nH]c(=S)n(CCN3CCCCC3C)c(=O)c2cc1OC (centres undefined) | 1.14%
COC(=O)CN1C(=S)N(c2ccccc2)C(=O)C1CC(=O)Nc1ccc(Cl)cc1 (centres undefined) | -0.464%
C=Cc1ccc(Cn2c(C(=O)OC)cc3sc(C)cc32)cc1 | 0.446%
COc1ccc(CNC(=O)C(C)NCc2ccccc2Cl)cc1 (centres undefined) | -0.182%
Cc1ccccc1NC(=O)Cn1c(=O)n(Cc2ccco2)c(=O)c2ccc(C(=O)NC3CCCC3)cc21 | 0.581%
COc1ccc(-c2cn3nc(N4CCCC(C(=O)NCCCOC(C)C)C4)sc3n2)cc1 (centres undefined) | -0.281%
COC(=O)c1ccc(NC(=O)c2cnn(-c3ccc(Cl)cc3)c2C2CCN(C(=O)OC(C)(C)C)CC2)cc1 | -0.0655%
COc1cccc(OC)c1C(=O)N1CCN(Cc2cccnc2)CC1 | 1.08%
Cc1ccc(N2CCN(C(=O)CCc3c(C)nc4c(c3C)c(=O)n(C)c(=O)n4C)CC2)c(C)c1 | -0.245%
COc1cc(OC)c2ccc(=O)oc2c1C(CCN1CCN(c2ccccc2)CC1)c1ccc2c(c1)OCO2 (centres undefined) | 78.4% (active)

Structure (SMILES) | activation
CCC1(c2ccccc2)NC(=O)N(CC(=O)c2ccc3c(c2)OCO3)C1=O (centres undefined) | 0.171%
O=C(CCC1CCCN(C(=O)Cc2ccc(F)cc2)C1)N1CCN(c2ccccn2)CC1 (centres undefined) | 0.424%
O=C(c1ccc2c(c1)N(Cc1ccccc1)C(=O)c1ccccc1S2(=O)=O)N1CCCC1 | 1.63%
O=C(Nc1cccc2ccccc12)N1CCN(Cc2ccc3c(c2)OCO3)CC1 | 5.88%
COc1cccc(NC(=O)c2ccc3nc(CCc4ccccc4)oc3c2)c1 | 0.0569%
CC(C(=O)N(C)CC(=O)Nc1ccccc1C(F)(F)F)N1C(=O)c2ccccc2C1=O (centres undefined) | -0.167%
CCCN(CCC)C(=O)C1CCCN(c2ncnc3c2nc2n3CCCCC2)C1 (centres undefined) | 0.0903%
Cc1cc(NC(=O)CSc2ncc(C(=O)Nc3ccc(Cl)cc3)c(=O)n2C)no1 | 0.675%
CC(=O)NCC(O)c1ccc([N+](=O)[O-])cc1 (centres undefined) | -2.19%
Cn1c(=O)cc(OCC(=O)N2CCN(c3ccccc3)CC2)c2ccccc21 | 0.681%
Cc1ccccc1CNC(=O)C1CCCN(S(=O)(=O)N(C)c2ccc(F)cc2)C1 (centres undefined) | -0.556%
Cc1ccc(CNC(=O)c2cccc3c2C(=O)c2ccc(N4CCC(C)CC4)cc2S3(=O)=O)cc1 | 32% (active)
COc1cccc(C(=O)NCc2ccc3c(c2)CCN3C(=O)c2ccncc2)c1 | -0.0874%
O=C(CN1CCN(S(=O)(=O)c2cc(Cl)ccc2Cl)CC1)c1ccc(O)c(O)c1 | 57.8% (active)
O=C(CNCc1cccs1)Nc1cc(S(=O)(=O)N2CCCC2)ccc1Cl | 57.6% (active)
Cc1c(CCNC(=O)c2ccc(C(F)(F)F)cc2)sc2nc(-c3ccc(F)cc3)nn12 | -2.35%
Cc1nc2c(c(=O)n1Cc1ccco1)c1nc3ccccc3nc1n2Cc1ccccc1 | -0.619%
CC(C)c1ccc(OCC(O)CN2CCN(c3ccccn3)CC2)cc1 (centres undefined) | 66.2% (active)
O=C(C(Cl)Cl)N1CCN(c2ccccn2)CC1 | 4.39%
COc1ccc(N2CCN(S(=O)(=O)c3ccc(-c4coc(C)n4)cc3)CC2)cc1 | -0.462%
O=S(=O)(c1cc(Cl)ccc1Cl)N1CCN(Cc2ccco2)CC1 | -1.47%
COc1cc(OC)c(N(C)C(=O)c2cc3c(=O)oc4ccccc4c3s2)cc1Cl | 0.129%
